Results published in PubChem BioAssay (Tox21).
Records with an inconclusive call do not appear. Calls of active or inactive are those of the source. Calls come from the whole dose curve; as a rule, active = well fitted curve in the direction sought with a large enough effect in the repeat runs; inconclusive = weak or mixed curves; inactive = no such curve, though single readings can be large; an effect the other way counts as inactive or inconclusive.

What was measured:
[1] = biological target: Cytochrome P450 2D6 (Homo sapiens) (UniProt P10635); test: Cytochrome P450 Family 2 Subfamily D Member 6 (CYP2D6) small molecule antagonists: luciferase reporter qHTS assay (AID 1671196); note: nearly all actives have a fitted effect of over 50% in size; note: potency is the fitted concentration of half-maximal effect; for activity change, negative = inhibition: series mostly up to about 120 µM
Method in brief: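 CYP2D6 enzyme–substrate mix was held with compound for 10 min at room temperature, then NADPH regeneration solution was added and the reaction ran 1 h at room temperature. Luciferin product was detected by luminescence after 20 min with detection reagent.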

[2] = biological target: Cytochrome P450 2C19 (Homo sapiens) (UniProt P33261); test: Cytochrome P450 Family 2 Subfamily C Member 19 (CYP2C19) small molecule antagonists: luciferase reporter qHTS assay (AID 1671197); note: nearly all actives have a fitted effect of over 65% in size; note: potency is the fitted concentration of half-maximal effect; for activity change, negative = inhibition: series mostly up to about 120 µM
Method in brief: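 Inhibition of CYP2C19 was scored from loss of luminescence in a P450-Glo proluciferin substrate assay, NADPH-started and run 1 h at 37C, with ketoconazole as positive control.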

[3] = biological target: Cytochrome P450 2C9 (Homo sapiens) (UniProt P11712); test: Cytochrome P450 Family 2 Subfamily C Member 9 (CYP2C9) small molecule antagonists: luciferase reporter qHTS assay (AID 1671198); note: series mostly up to about 120 µM; nearly all actives have a fitted effect of over 50% in size
Method in brief: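 Enzyme-substrate mix preincubated with compound 10 min at room temperature; reaction started with NADPH regeneration solution, 1 h 37C. Luminescent luciferin product read after 20 min detection reagent.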

[4] = biological target: Voltage-gated inwardly rectifying potassium channel KCNH2 (Homo sapiens) (UniProt Q12809); test: Human Ether-a-go-go-Related Gene (hERG) channel small molecule antagonists: fluorescence cell-based qHTS assay (AID 1671200); note: nearly all actives have a fitted effect of over 50% in size; note: potency is the fitted concentration of half-maximal effect;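 for activity change, negative = inhibition: hERG-expressing U2OS cells given a thallium stimulus after FluxOR II dye loading; series mostly up to about 77 µM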
Method in brief: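 hERG-U2OS cells plated overnight at 37 C, loaded with FluxOR II dye 1 h at RT in dark; after 10 min, thallium stimulus added. Fluorescence (480/540 nm) read kinetically for 2 min at 1 s intervals.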

[5] = biological target: Cytochrome P450 3A4 (Homo sapiens) (UniProt P08684); test: Cytochrome P450 Family 3 Subfamily A Member 4 (CYP3A4) small molecule antagonists: luciferase reporter qHTS assay (AID 1671201); note: series mostly up to about 120 µM; nearly all actives have a fitted effect of over 50% in size
Method in brief: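 P450-Glo CYP3A4 luminescent assay: compounds preincubated 10 min at room temperature with enzyme and proluciferin substrate, NADPH regeneration added, 1 h room-temperature reaction, stopped with luciferin detection reagent; luminescence read after 20 min. Ketoconazole positive control.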

[6] = biological target: Cytochrome P450 1A2 (Homo sapiens) (UniProt P05177); test: Cytochrome P450 Family 1 Subfamily A Member 2 (CYP1A2) small molecule antagonists: luciferase reporter qHTS assay (AID 1671199); note: nearly all actives have a fitted effect of over 50% in size; note: potency is the fitted concentration of half-maximal effect; for activity change, negative = inhibition: series mostly up to about 120 µM
Method in brief: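 Human CYP1A2 activity measured with a P450-Glo proluciferin substrate; compounds in DMSO preincubated 10 min at room temperature with enzyme-substrate mix, then NADPH regeneration system added for 1 h. Luciferin detection reagent, 20 min, luminescence read.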
% is set by controls: 0 for no effect and ±100 for the full control effect.

Chain of Cytochrome P450 2C9 (Homo sapiens) (P11712 whole entry, looked up): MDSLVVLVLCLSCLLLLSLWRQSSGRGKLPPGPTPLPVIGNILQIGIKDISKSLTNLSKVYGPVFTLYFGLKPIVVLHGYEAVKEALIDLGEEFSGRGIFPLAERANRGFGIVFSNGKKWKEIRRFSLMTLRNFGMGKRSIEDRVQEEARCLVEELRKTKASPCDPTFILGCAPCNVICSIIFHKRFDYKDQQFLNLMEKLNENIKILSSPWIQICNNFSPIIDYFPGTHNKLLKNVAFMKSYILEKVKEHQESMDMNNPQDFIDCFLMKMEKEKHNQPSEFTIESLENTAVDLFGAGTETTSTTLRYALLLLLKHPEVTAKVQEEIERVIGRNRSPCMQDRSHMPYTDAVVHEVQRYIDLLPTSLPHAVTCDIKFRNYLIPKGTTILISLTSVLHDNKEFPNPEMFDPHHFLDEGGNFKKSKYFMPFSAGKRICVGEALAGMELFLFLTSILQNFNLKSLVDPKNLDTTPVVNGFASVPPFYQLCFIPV
Chain of Cytochrome P450 3A4 (Homo sapiens) (P08684 whole entry, looked up): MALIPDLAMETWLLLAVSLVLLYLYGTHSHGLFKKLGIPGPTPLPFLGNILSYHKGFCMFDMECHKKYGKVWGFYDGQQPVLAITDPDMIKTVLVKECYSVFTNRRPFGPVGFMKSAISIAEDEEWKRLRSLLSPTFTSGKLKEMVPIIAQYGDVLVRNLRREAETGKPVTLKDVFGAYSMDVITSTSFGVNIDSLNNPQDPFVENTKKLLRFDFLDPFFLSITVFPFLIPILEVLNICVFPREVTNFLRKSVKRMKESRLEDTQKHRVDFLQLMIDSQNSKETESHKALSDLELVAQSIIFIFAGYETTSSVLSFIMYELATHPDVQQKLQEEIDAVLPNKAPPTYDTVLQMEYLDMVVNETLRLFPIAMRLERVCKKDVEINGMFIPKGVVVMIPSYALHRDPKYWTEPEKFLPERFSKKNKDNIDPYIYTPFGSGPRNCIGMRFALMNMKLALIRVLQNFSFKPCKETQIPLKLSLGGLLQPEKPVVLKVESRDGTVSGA
Chain of Voltage-gated inwardly rectifying potassium channel KCNH2 (Homo sapiens) (Q12809 whole entry, looked up): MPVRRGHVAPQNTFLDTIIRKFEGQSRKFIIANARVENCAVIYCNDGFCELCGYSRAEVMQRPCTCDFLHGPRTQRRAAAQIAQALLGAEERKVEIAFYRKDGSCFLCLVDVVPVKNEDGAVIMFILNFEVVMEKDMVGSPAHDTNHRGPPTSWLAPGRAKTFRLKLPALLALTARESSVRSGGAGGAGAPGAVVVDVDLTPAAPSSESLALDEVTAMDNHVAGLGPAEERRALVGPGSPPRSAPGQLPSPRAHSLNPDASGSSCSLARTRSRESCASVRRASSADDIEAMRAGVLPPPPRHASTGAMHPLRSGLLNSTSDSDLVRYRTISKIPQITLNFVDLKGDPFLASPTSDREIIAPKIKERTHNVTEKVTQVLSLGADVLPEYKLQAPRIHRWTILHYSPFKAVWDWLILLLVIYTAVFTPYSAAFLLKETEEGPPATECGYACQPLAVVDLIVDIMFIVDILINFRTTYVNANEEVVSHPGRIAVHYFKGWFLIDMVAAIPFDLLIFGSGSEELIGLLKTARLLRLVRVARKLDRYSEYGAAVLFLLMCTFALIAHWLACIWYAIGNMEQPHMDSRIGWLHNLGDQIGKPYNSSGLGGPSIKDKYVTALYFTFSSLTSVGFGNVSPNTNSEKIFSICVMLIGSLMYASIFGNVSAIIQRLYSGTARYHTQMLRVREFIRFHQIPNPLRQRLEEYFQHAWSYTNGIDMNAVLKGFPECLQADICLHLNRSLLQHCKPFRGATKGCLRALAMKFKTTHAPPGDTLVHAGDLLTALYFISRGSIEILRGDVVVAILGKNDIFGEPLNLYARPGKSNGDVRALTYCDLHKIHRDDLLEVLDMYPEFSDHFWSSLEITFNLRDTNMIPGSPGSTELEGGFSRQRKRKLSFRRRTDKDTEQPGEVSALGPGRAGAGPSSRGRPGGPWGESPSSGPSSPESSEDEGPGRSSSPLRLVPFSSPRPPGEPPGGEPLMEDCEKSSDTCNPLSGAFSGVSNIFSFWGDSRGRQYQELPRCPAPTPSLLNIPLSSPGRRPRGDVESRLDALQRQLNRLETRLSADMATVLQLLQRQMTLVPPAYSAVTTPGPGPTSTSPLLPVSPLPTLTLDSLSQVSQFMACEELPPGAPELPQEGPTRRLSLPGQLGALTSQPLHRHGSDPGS
Chain of Cytochrome P450 2C19 (Homo sapiens) (P33261 whole entry, looked up): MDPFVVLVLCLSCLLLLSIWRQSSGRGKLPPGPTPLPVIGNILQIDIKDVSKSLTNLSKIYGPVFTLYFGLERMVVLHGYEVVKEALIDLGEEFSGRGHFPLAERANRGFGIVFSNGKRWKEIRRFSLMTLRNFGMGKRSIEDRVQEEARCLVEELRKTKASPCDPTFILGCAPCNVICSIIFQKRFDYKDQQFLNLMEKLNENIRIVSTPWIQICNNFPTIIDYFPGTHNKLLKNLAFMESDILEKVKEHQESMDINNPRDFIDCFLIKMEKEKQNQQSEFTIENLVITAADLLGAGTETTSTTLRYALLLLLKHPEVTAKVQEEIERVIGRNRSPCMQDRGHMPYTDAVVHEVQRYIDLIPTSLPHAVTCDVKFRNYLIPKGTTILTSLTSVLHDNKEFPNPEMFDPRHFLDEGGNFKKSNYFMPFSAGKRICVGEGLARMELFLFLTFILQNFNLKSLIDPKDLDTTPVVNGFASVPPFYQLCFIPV
Chain of Cytochrome P450 2D6 (Homo sapiens) (P10635 whole entry, looked up): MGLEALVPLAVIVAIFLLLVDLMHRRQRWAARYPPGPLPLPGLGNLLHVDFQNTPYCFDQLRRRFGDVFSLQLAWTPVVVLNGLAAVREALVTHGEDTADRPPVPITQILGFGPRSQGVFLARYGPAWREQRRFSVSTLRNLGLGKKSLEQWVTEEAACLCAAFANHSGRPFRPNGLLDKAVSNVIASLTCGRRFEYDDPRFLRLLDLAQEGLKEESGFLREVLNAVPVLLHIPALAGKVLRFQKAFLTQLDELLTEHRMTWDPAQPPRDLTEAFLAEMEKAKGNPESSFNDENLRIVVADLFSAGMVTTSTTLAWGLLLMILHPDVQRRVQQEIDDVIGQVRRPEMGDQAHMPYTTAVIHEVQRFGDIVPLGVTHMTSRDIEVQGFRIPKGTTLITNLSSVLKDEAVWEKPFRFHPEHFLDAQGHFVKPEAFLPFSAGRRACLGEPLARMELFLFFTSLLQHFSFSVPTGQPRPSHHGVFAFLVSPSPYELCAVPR
Chain of Cytochrome P450 1A2 (Homo sapiens) (P05177 whole entry, looked up): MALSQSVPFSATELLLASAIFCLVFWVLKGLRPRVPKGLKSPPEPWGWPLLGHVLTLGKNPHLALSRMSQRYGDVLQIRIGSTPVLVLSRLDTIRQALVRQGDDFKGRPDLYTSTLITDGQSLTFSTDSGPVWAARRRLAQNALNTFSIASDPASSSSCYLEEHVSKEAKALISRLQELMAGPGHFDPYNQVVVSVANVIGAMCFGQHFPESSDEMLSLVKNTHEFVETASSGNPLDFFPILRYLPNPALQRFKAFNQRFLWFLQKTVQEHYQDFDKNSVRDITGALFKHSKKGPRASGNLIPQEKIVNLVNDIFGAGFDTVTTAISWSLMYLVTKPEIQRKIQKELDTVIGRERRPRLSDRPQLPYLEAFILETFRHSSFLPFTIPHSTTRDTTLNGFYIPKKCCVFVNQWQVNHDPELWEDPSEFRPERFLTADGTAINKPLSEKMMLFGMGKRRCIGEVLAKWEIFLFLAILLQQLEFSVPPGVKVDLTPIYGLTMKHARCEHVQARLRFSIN

CC(C)(O)C(=O)c1ccccc1
inactive: Potency [1] | Potency [3] | Potency [4] | Potency [5]
active: Potency [2] 39.9 µM

NC(CSCC(=O)O)C(=O)O (configuration not stated)
inactive: Potency [1] | Potency [2] | Potency [3] | Potency [4] | Potency [5]

CO[C@]12C[C@@H](COC(=O)c3cncc(Br)c3)CN(C)[C@@H]1Cc1cn(C)c3cccc2c13
inactive: Potency [3]
active: Potency [1] 0.0692 µM | Potency [2] 2.45 µM | Potency [4] 1.07 µM

CC(C)NCCCC1(C(N)=O)c2ccccc2-c2ccccc21
active: Potency [1] 2.45 µM
inactive: Potency [2] | Potency [6] | Potency [4]

O=C1CC2CC1C1CCCC21 (configuration not stated)
inactive: Potency [1] | Potency [2] | Potency [3] | Potency [4]

CC(C[N+](C)(C)C)OC(N)=O (configuration not stated)
inactive: Potency [1] | Potency [2] | Potency [3] | Potency [4] | Potency [5]

CC/C=C\CC/C=C/CO
inactive: Potency [1] | Potency [2] | Potency [3] | Potency [4] | Potency [5]

C=C(C)C(=O)OCCCCCCCC(C)C
inactive: Potency [1] | Potency [3] | Potency [4]
active: Potency [2] 71.5 µM

O=C(O)CCCl
inactive: Potency [1] | Potency [2] | Potency [3] | Potency [4] | Potency [5]

NC(=O)c1cn(Cc2c(F)cccc2F)nn1
inactive: Potency [1] | Potency [2] | Potency [3] | Potency [6] | Potency [5]

CCOC(=O)CCC(C)=O
inactive: Potency [1] | Potency [2] | Potency [3] | Potency [6] | Potency [4] | Potency [5]

CN1C(=O)N(C)C(O)C1O (configuration not stated)
inactive: Potency [1] | Potency [2] | Potency [3] | Potency [4] | Potency [5]

Cc1ccc(Cl)cc1Cl
inactive: Potency [1] | Potency [2] | Potency [3] | Potency [4]

COC(=O)c1cc(C(=O)OC)cc(S(=O)(=O)O)c1
inactive: Potency [1] | Potency [2] | Potency [3] | Potency [4] | Potency [5]

CCn1ccnc1CC1COc2ccccc2O1 (configuration not stated)
inactive: Potency [3] | Potency [4] | Potency [5]
active: Potency [1] 0.776 µM | Potency [2] 4.9 µM

COC(=O)[C@@H](N)Cc1ccc(O)c(O)c1
inactive: Potency [1] | Potency [2] | Potency [3] | Potency [4]

CC(=O)Nc1ccc(S(N)(=O)=O)cc1
inactive: Potency [1] | Potency [3] | Potency [6] | Potency [4] | Potency [5]

OC(CCN1CCCCC1)(c1ccccc1)C1CC2C=CC1C2 (configuration not stated)
active: Potency [1] 0.776 µM
inactive: Potency [3] | Potency [6]

O=C(O)Cc1ccc(CCNS(=O)(=O)c2ccc(Cl)cc2)cc1
inactive: Potency [1] | Potency [2] | Potency [6] | Potency [4] | Potency [5]

Cc1cc(O)cc2c1O[C@](C)(CCC[C@H](C)CCC[C@H](C)CCCC(C)C)CC2
inactive: Potency [1] | Potency [2] | Potency [4] | Potency [5]

C[C@](N)(Cc1ccc(O)cc1)C(=O)O
inactive: activity change, negative = inhibition [1] -0.539% [at 10.5 µM] | activity change, negative = inhibition [2] -21.1% [at 10.5 µM] | activity change, negative = inhibition [6] 0.454% [at 10.5 µM] | activity change, negative = inhibition [4] 1.07% [at 6.97 µM] | activity change, negative = inhibition [5] -20.3% [at 10.5 µM]

Cc1ccc(C#N)cc1
active: Potency [2] 34.4 µM
inactive: Potency [1] | Potency [6] | Potency [4] | Potency [5]

Nc1ccc(S(=O)(=O)Nc2ccnn2-c2ccccc2)cc1
inactive: activity change, negative = inhibition [1] 0.38% [at 23.6 µM] | Potency [2] | Potency [6] | activity change, negative = inhibition [4] 4.06% [at 15.8 µM]

O=C1CCCN1C1CCCCC1
inactive: Potency [3] | Potency [4] | Potency [5]
active: Potency [1] 35.6 µM

C=COCC1CCC(CO)CC1 (configuration not stated)
inactive: Potency [1] | Potency [2] | Potency [6] | Potency [4] | Potency [5]

Cc1ccc(=O)n(-c2ccccc2)c1
inactive: Potency [1] | Potency [3] | Potency [6] | Potency [4] | Potency [5]

CCCCNC(=O)NCCCC
active: Potency [2] 39.9 µM | Potency [6] 35.6 µM
inactive: Potency [1] | Potency [4] | Potency [5]

CC(C)CCCC(C)N (configuration not stated)
inactive: Potency [1] | Potency [3] | Potency [4] | Potency [5]
active: Potency [6] 21.9 µM

OC1CCCCC1c1ccccc1 (configuration not stated)
active: Potency [2] 79.6 µM
inactive: Potency [1] | Potency [6] | Potency [4] | Potency [5]

CC(=O)OCC(=O)[C@@]1(O)CC[C@H]2[C@@H]3CCC4=CC(=O)CC[C@]4(C)[C@H]3C(=O)C[C@@]21C
active: Potency [1] 2.45 µM
inactive: Potency [2] | Potency [6] | Potency [4] | Potency [5]

CCCc1cc(C(N)=S)ccn1
inactive: Potency [1] | Potency [3] | Potency [6] | Potency [4] | Potency [5]

COc1ccc2c(c1)c(CC(=O)OCC(=O)O)c(C)n2C(=O)c1ccc(Cl)cc1
inactive: Potency [1] | Potency [2] | Potency [6] | Potency [4] | Potency [5]

Nc1c[n+](N2CCOCC2)no1
inactive: Potency [1] | Potency [2] | Potency [6] | Potency [4] | Potency [5]

CCCCC/C=C\CCC=O
active: Potency [2] 63.3 µM
inactive: Potency [1] | Potency [4]

NC(=O)c1ccc([N+](=O)[O-])cc1
active: Potency [2] 79.3 µM | Potency [6] 39.8 µM
inactive: Potency [1] | Potency [4]

N=C(N)c1ccc(OCCCOc2ccc(C(=N)N)cc2)cc1
inactive: Potency [1] | Potency [2] | Potency [6] | Potency [4] | Potency [5]
